The other results are listed elsewhere or left out. Results filed as inconclusive are left out. The source made the active and inactive calls. Calls come from the whole dose curve; as a rule, active = well fitted inhibition curve with a large enough effect; inconclusive = small, poorly fitted or top-dose-only effect; inactive = flat fitted curve, though single readings scatter.

Consider five compounds from PubChem BioAssay AID504370 (National Center for Advancing Translational Sciences (NCATS), 2011).

A short description of the test: qHTS Assay for Compounds Blocking the Interaction Between CBF-beta and RUNX1 for the Treatment of Acute Myeloid Leukemia: ME-1 cellular proliferation. Particulars: ME-1 cell proliferation, ATP luminescence, 48 h; series mostly up to 56.1 µM. The text has this:
NIH Chemical Genomics Center [NCGC]
NIH Molecular Libraries Probe Production centers Network [MLPCN]
Assay Submitter (PI): Paul Liu
Core Binding Factor (CBF) abnormalities are associated with 20-25% of all acute myeloid leukemias (AML), of which 5-10% are further sub classified as acute myelomonocytic leukemia with eosinophilia, also known as M4Eo in the FAB classification scheme. This subtype of leukemia is usually associated with chromosome 16 inversion (p13:q22). Chromosome 16 inversion results in formation of the fusion oncogene CBFB-MYH11, which encodes the fusion protein CBF-beta-SMMHC.
It has been hypothesized that the interference of CBF-beta and RUNX1 binding could have therapeutic implications for patients with CBF mediated leukemias. We developed a CBF-beta and RUNX1 binding assay in AlphaScreenTM format and optimized it for high throughput screening to search for inhibitors. The goal of this project is to screen MLPCN's compound collection (MLSMR) for identifying the inhibitors of the interaction between CBF-beta and RUNX1 proteins as research probes. If these probes work well in the animal models, the ultimate goal of this project is to development a new drug treatment for this disease.
The present assay assesses compounds ability to slow cellular proliferation in a CBFb dependent cell line, ME-1.
2uL/well media was dispensed per well into 1536-well white solid-bottom plates using Multidrop Combi dispenser. Subsequently, 23 nL/well compound solutions or DMSO controls were dispensed to the assay plates via a pintool workstation. The cells were grown in T225 flasks to 70% confluence under a standard cell culture condition (ATCC), detached with 0.25% Trypsin/EDTA, and seeded at 250 cells/well in 5uL medium (Dulbecco's Modified Eagle Medium, 10% fetal bovine serum, 1x penicillin/streptomycin).
Take `O=C(OCC1O[C@@H](OC(=O)c2cc(O)c(O)c(O)c2)[C@@H](OC(=O)c2cc(O)c(O)c(O)c2)[C@@H](OC(=O)c2cc(O)c(O)c(O)c2)[C@@H]1OC(=O)c1cc(O)c(O)c(O)c1)c1cc(O)c(O)c(O)c1` (stereo not given in full): the compound was called inactive.

For the compound `COc1cc(C(=S)NCc2ccccc2)cc(Br)c1O`, the call was inactive. With `N#Cc1ccc(C(c2ccc(C#N)cc2)n2cncn2)cc1`, the outcome was inactive. The entry for `CC(C)C(N)C(=O)OCCOCn1cnc2c(=O)[nH]c(N)nc21` (stereo not given) is “inactive”; for `CC[N+](C)(CC)CCC[n+]1c(-c2ccccc2)c2cc(N)ccc2c2ccc(N)cc21` it is “inactive”.
